Paper PMC7826789 (International Journal of Molecular Sciences, 2021)

test system: TTK; details: Compound Concentration (nM):1000
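Also: KINOMEscan scanMAX binding as percent activity remaining versus control; lower means stronger binding.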

Point of comparison: `CC1=C(C(=O)Nc2ccc3[nH]ncc3c2)C(c2ccc(Cl)c(Cl)c2)CC(=O)N1` (stereo not shown) [GSK299115A], “Percent Control” value 89%. Against it:
- CN1CCN(C(=O)c2ccc(NC(=O)Nc3ccc(N(C)c4ccnc(Nc5ccc(CS(C)(=O)=O)cc5)n4)cc3)cc2)CC1.Cl [GW830263A] — lower, 61%
- COc1cc2ncnc(Nc3ccc4c(cnn4Cc4ccccc4)c3)c2cc1OC.Cl [GW282449A] — higher, 96%
- CC1=C(C(=O)Nc2ccc3[nH]ncc3c2)C(c2ccc3ccccc3c2)CC(=O)N1 (stereo not shown) [GSK270822A] — higher, 92%
- O=C(Nc1n[nH]c2nc(-c3ccc(O)cc3)c(Br)cc12)C1CC1 [SB-725317] — higher, 97%
- CCS(=O)(=O)c1ccc(OC)c(Nc2ncc(-c3cccc(F)c3)o2)c1 [GW621970X] — higher, 100%
- COc1ccc2cc(-c3c(-c4ccncc4)nc(-c4ccc(S(C)(=O)=O)cc4C)n3C)ccc2c1 [SB-633825] — higher, 91%
- COc1ccccc1-c1cc(/C=C2\C(=O)Nc3ncc(Br)cc32)cc(Br)c1O [GW442130X] — higher, 97%
- CN(C)c1cc2c(Nc3ccc4c(cnn4Cc4ccccc4)c3)ncnc2cn1 [GW282974X] — lower, 87%
- COc1ccc2[nH]c3c4[nH]c5ccc(OC)cc5c4c4c(c3c2c1)C(=O)NC4=O [GW296115X] — lower, 50%
- COc1cccc(-n2ncc3c(N/N=C/c4ccncc4)ncnc32)c1 [GW784752X] — lower, 88%
- COc1ccc(COc2ccc(Cc3cnc(N)nc3N)cc2OC)cc1 [GW632580X] — lower, 85%
- NS(=O)(=O)c1ccc(N/N=C2\C(=O)Nc3ccc(Cl)cc32)cc1 [GW280670X] — lower, 40%
- COc1cccc(-c2c[nH]c3c(N/N=C/c4ccncc4)ncnc23)c1 [GW814408X] — lower, 79%
- COC(=O)Nc1nc2ccc(Oc3ccc(NC(=O)Nc4cc(C(F)(F)F)ccc4F)cc3)cc2s1.Cl [GW693917A] — lower, 80%
- COc1ccc2c(-c3ccnc(Nc4cccc(OC(F)(F)F)c4)n3)cnn2n1 [GW810372X] — higher, 94%
- NS(=O)(=O)c1ccc(N/N=C2\C(=O)Nc3ccc(-c4cnco4)cc32)cc1 [GW276655] — lower, 20%
- Cl.c1ccc(Cc2nc3ccc(Nc4ncnc5ccccc45)cc3[nH]2)cc1 [GR269666A] — lower, 51%
- C/C(Nc1ccc(S(N)(=O)=O)cc1)=C1/C(=O)Nc2ccccc21 [GW335962X] — lower, 12%
- COc1cc(N2CCN(C(C)C)CC2)ccc1Nc1nc(Nc2ccc(F)cc2C(=O)NC[C@@H](O)CO)c2cc[nH]c2n1 [GSK1392956A] — lower, 4.9%
- Nc1ncnc2occ(-c3ccc(NC(=O)Nc4cc(C(F)(F)F)ccc4F)cc3)c12 [GW770249X] — lower, 61%
- CC(C)COC(=O)c1ccc2c(c1)/C(=C/Nc1ccc(S(N)(=O)=O)cc1)C(=O)N2 [GW416981X] — lower, 6.3%
- Cl.O=C(Nc1ccc(Oc2ccc3[nH]c(NC(=O)c4ccccc4)nc3c2)cc1)Nc1cc(C(F)(F)F)ccc1F [GW709042A] — lower, 87%
- CCc1ccc(Oc2nccc(-c3c(-c4ccc(F)cc4)ncn3C3CCNCC3)n2)cc1 [SB-242719] — lower, 80%
- COc1cc(C)c(N(C)C(=O)CN(C)C)cc1Nc1nc(Nc2cccc(F)c2C(N)=O)c2cc[nH]c2n1 [GSK2219385] — lower, 71%
- NS(=O)(=O)c1ccc(Nc2ncc(-c3ccccc3)o2)cc1 [GW572399X] — lower, 78%
- CCS(=O)(=O)c1ccc(OC)c(Nc2ncc(-c3cccc(OC)c3)o2)c1 [GW580509X] — higher, 90%
- C[C@@H](Oc1cc(-n2cnc3ccc(OC4CCN(C)CC4)cc32)sc1C(N)=O)c1ccccc1Cl [GSK579289A] — lower, 69%
- COc1cc2ncn(-c3cc(O[C@H](C)c4ccccc4Cl)c(C(N)=O)s3)c2cc1OC [GSK237701A] — lower, 82%
- O=C1Nc2ccc(C(=O)c3ccco3)cc2C1=Cc1cc(Cl)c(O)c(Cl)c1 [GW406108X] — lower, 30%
- Cc1cc(O)cc(C)c1/C=C/c1cncc(C(N)=O)c1 [GW435821X] — higher, 90%
- COc1cc(/C=N/Nc2ncnc3[nH]ncc23)ccc1O [GW578748X] — lower, 68%
- COc1cc(C=NNc2ncnc3c2cnn3-c2ccccc2)ccc1O [GW513184X] — higher, 100%
- NS(=O)(=O)c1ccc(N/N=C2\C(=O)Nc3ccc(C(=O)NCCc4c[nH]cn4)cc32)cc1 [GW300660X] — lower, 11%
